# Test results from PubChem BioAssay (Tox21).
# Results filed as inconclusive are left out. A call without a number means that no potency is given here. Activity calls are given as the source filed them. Calls follow the shape of the dose curve; as a rule, active = well fitted cell-killing curve with a large enough effect in the repeat runs; inconclusive = weak or mixed curves; inactive = flat fitted curve, though single readings scatter.
# Assay: qHTS RealTime-Glo MT Cell Viability Assay in HepG2 cells - 8 hour (AID 1224873); also: nearly all actives have a fitted effect of over 55% in size
# Conditions: RealTime-Glo luminescence; series mostly up to 76.8 µM
# Description: National Center for Advancing Translational Sciences [NCATS]
# NIH Chemical Genomics Center [NCGC]
# U.S. Environmental Protection Agency [EPA]
# National Institutes of Environmental Health Sciences [NIEHS]
# National Toxicology Program [NTP]
# U.S. Food and Drug Administration [FDA]
# Measure of cell viability is critical in the cell-base assay. Analysis of cell viability is necessary for the characterization of cell responses to cytotoxic drugs and environmental stress. A RealTime-Glo MT Cell Viability Assay to monitor cell viability in real time of continues cell culture during 40 hours of compound treatment was used to screen Tox21 10K library compounds in HepG2 cells. The RealTime-Glo MT Cell Viability Assay is a nonlytic, homogeneous, bioluminescent method to measure cell viability in real time using a simple, plate-based method. The assay involves adding NanoLuc luciferase and a cell-permeant prosubstrate to cells in culture. Viable cells reduce the proprietary prosubstrate to generate a substrate for NanoLuc luciferase. This substrate diffuses from cells into the surrounding culture medium, where it is rapidly used by the NanoLuc Enzyme to produce a luminescent signal. The signal correlates with the number of viable cells, making the assay well suited for cytotoxicity studies.
# Tox21 Assay Protocol Summary:
# The mixture of HepG2 cell suspension and reagents were dispensed at 600cells/6 ul/well in 1536-well tissue culture treated black solid bottom plates using a Multidrop dispenser. After the assay plates were incubated at a 37 C/5% CO2 incubator for 5 hours, 23 nL of compounds dissolved in DMSO, positive and negative controls was transferred to the assay plate by a pintool work station. The plates were incubated at 37 C for 40 hours. The luminescence intensity were measured at 0h, 8h, 16h, 24h, 32h and 40h time points using ViewLux plate reader during compound treatment.
row,Structure (SMILES),Potency
1,C=C(C)CC(C)(C)C,inactive
2,COc1ccc2cc3[n+](cc2c1OC)CCc1cc2c(cc1-3)OCO2,inactive
3,N[C@@H](Cc1cc(I)c(Oc2ccc(O)c(I)c2)c(I)c1)C(=O)O,inactive
4,CC(=O)Nc1ccc(CC(=O)O)cc1,inactive
5,CC(=O)c1nccs1,inactive
6,O=C(c1ccccc1)c1ccc(O)c(O)c1O,inactive
7,CC(CN1c2ccccc2Sc2ccccc21)N(C)C (stereo not given),inactive
8,CCCCCCCCC(=O)O,inactive
9,CCc1cccc(CC)c1N,inactive
10,OC[C@H]1O[C@@H](Oc2ccc(O)cc2)[C@H](O)[C@@H](O)[C@@H]1O,inactive
11,Cc1ccc(Cl)cc1,inactive
12,N#CCC(=O)O,inactive
13,O=C1CCCCCCCCCCC1,inactive
14,CCCCCCCCCCCCCC(=O)O,inactive
15,C=C(CC(=O)O)C(=O)O,inactive
16,CC(=O)CC(=O)N(C)C,inactive
17,Cc1ccccc1Cl,inactive
18,C[Si](C)(C)N[Si](C)(C)C,inactive
19,Nc1cccc(C(F)(F)F)c1,inactive
20,CN=C(NC#N)NCCSCc1nc[nH]c1C,inactive

row,Structure (SMILES),Potency
1,Cc1cccc(C)c1[N+](=O)[O-],inactive
2,C=CC(C)(C)C,inactive
3,OCc1ccc(Cl)cc1Cl,inactive
4,COc1ccc([C@@H]2CC(=O)c3c(O)cc(O[C@@H]4O[C@H](CO[C@@H]5O[C@@H](C)[C@H](O)[C@@H](O)[C@H]5O)[C@@H](O)[C@H](O)[C@H]4O)cc3O2)cc1OC,inactive
5,O=Cc1ccc(CO)o1,inactive
6,C1CCCNCC1,inactive
7,CC(=O)OC/C=C(\C)CCC=C(C)C,inactive
8,CCCCCCCC(=O)O,inactive
9,Cc1cc(C)cc(O)c1,inactive
10,CC(=O)OC(C)(C)C1CC=C(C)CC1 (stereo not given),inactive
11,CC(=O)OCCC(C)C,inactive
12,CCCCCCCCCCCC(=O)N(C)CC(=O)O,inactive
13,CC(C)=CCC/C(C)=C/C=O,inactive
14,CCCOCC(C)O (stereo not given),inactive
15,CCCCCC(C)=O,inactive
16,NC(=O)c1ncn([C@@H]2O[C@H](CO)[C@@H](O)[C@H]2O)n1,inactive
17,CCCCC(=O)O,inactive
18,O=[N+]([O-])c1cc(C(F)(F)F)ccc1Cl,inactive
19,CC(C)c1ccc(C(C)C)cc1,inactive
20,COc1ccccc1[N+](=O)[O-],inactive
